High-throughput results (PubChem)
TLR4 MyD88 comp: TLR4-MyD88 interaction inhibition in cells. O00206+Q99836. HeLa CL3-4 TLR4/MyD88 BLA complementation, FRET ratio. inhibition, % at 8.4 µM. hit rate 0.18% among 200,000; in the data active = inhibition above about 25%;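 note: 0% = vehicle and 100% = reference inhibitor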
NOD2-RIPK2 inh: inhibitors of human NOD2-RIPK2 interaction; inhibition, % at 4.98 µM; hit rate 0.38% among 360,000; CHO BLA complementation NOD2-RIPK2, CCF4 ratio; AID 624267; O43353; in the data active = inhibition above about 21%;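 note: 0% = vehicle only and 100% = reference blocker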
Target sequence (O43353 whole entry, looked up): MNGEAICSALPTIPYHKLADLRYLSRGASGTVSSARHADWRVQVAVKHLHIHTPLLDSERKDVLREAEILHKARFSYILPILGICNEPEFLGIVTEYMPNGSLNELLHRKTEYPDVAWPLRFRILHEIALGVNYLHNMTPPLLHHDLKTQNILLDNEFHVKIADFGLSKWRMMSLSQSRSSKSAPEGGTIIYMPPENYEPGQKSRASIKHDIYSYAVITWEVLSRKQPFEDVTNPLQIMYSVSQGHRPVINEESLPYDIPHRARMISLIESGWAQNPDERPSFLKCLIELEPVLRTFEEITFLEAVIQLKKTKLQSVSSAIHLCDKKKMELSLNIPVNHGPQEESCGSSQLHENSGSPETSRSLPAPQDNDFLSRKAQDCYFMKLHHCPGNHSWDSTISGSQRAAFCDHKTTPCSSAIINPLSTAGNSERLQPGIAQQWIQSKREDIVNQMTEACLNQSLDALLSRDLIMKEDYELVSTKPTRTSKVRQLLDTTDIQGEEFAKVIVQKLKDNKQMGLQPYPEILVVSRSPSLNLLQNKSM
TLR9-MyD88 block: inhibitors of human TLR9-MyD88 binding; Q9NR96+Q99836; inhibition, % at 4.98 µM; AID 504734; hit rate 0.21% among 340,000; CHO BLA complementation TLR9-MyD88, CCF4 FRET ratio;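 active = inhibition above the mean over all tested compounds plus 3 SD, cut at about 21% in these data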;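 note: 0% = DMSO only wells and 100% = clavulanate BLA inhibitor control wells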
TMEM16A inh: blocks the mouse calcium-activated chloride channel TMEM16A | normalized B-score (activity score, 25-100; higher = stronger inhibition) at 10 µM | hit rate 1.2% among 310,000 | Q8BHY3 | AID 588511 | HEK293 TMEM16A/YFP iodide influx fluorescence, ionomycin;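 active = ratio plate-corrected score three or more library SD toward inhibition, starting fluorescence score within five deviations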;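 note: score derived from kinetic fluorescence span divided by baseline fluorescence per well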
m5-HT2A agonist: agonists of mouse serotonin 5-HT2A receptor (HTR2A) | CHO-K1 mHTR2A beta-arrestin complementation, luminescence; percent of 30 µM serotonin response | activation, % at 7.6 µM | hit rate 0.66% among 360,000 | P35363 | AID 624169;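 active = activation above a run cutoff, the mean activation of all tested compounds plus 3 SD, cut at about 14% in these data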;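 note: 0% = plate median of compound wells and 100% = 30 µM serotonin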
TMEM16A act: mouse TMEM16A channel activation, primary screen. HEK293 TMEM16A/YFP-H148Q/I152L, iodide quench fluorescence; hits give low values. B-score at 10 µM. hit rate 0.3% among 340,000. AID 623877;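 active = fluorescence-ratio B-score plate-corrected deviation score at least 3 library SD below zero, with starting fluorescence score within 5 deviations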;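 note: channel opened by trigger with iodide after compound preincubation; score built on the fluorescence ratio of max minus min over baseline; more negative score means more quench and so TMEM16A activation or potentiation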
TLR4-MyD88 conf: confirmation of human TLR4-MyD88 binding inhibitors. hit rate 50% among 350. AID 941. HeLa CL3-4 BLA complementation, CCF4 FRET ratio. shares compounds with TLR4 MyD88 comp. inhibition, % at 8.4 µM;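 active = mean inhibition across three repeat runs above about 25% carried over from the earlier screen, limit read from the data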;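 note: plate controls were DMSO only for no effect and clavulanic acid blocking BLA at full dose for full effect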
BLA inhibitor ct: counter-screen for TLR4-MyD88 inhibitors: beta-lactamase reporter inhibitors; hit rate 63% among 350; shares compounds with TLR4 MyD88 comp; HeLa BLA reporter, CCF4 FRET ratio; inhibition, % at 8.4 µM;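 active = mean inhibition over three repeats above about 26% taken from the earlier screen, limit read from the data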;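 note: HeLa cells stably expressing beta-lactamase reporter as counterscreen for TLR4-MyD88 inhibitors; 0% = DMSO and 100% = clavulanic acid full inhibition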
* hit, by the source's call; i = inactive; . = no result shown. Rows were chosen to be rich in hits. Some 2.4% of all compounds tested hit in one or more screens of this group.

SMILES | TLR4 MyD88 comp | NOD2-RIPK2 inh | TLR9-MyD88 block | TMEM16A inh | m5-HT2A agonist | TMEM16A act | TLR4-MyD88 conf | BLA inhibitor ct
CN(C)S(=O)(=O)Oc1cccc(C(=O)Nc2ccc(Cl)cc2)c1 | -9 | -5 | 3 | 100* | 2 | i | . | .
CC(C)(C)C(=O)Cn1ncc(Br)c(Br)c1=O | 36* | 11 | 17 | . | 3 | i | 17 | 5
COc1ccc(C(=O)C2CCN(C(=S)NCCc3ccc(OC)c(OC)c3)CC2)cc1 | -3 | -12 | 1 | i | 3 | i | . | .
O=C(N=c1ccn(-c2nc3ccccc3nc2NS(=O)(=O)c2ccccc2)cc1)c1cccs1 | 66* | 15 | -2 | i | 2 | i | 10 | 15
COc1ccc(N2CCN(C3CCCN(Cc4cccc(C)c4)C3)CC2)cc1 (configuration not stated) | . | 16 | -6 | i | -5 | i | . | .
O=C(O)CCN1C(=O)/C(=C/c2ccc(-c3nc4ccccc4s3)o2)SC1=S | -6 | 6 | 8 | i | 3 | i | . | .
O=C(COC(=O)c1ccco1)NC1CCCc2ccccc21 (configuration not stated) | . | -7 | 3 | . | -2 | i | . | .
CCCCCc1ccc(OCCCC[n+]2ccccc2)c(CCCCC)c1 | 9 | 2 | 4 | i | -10 | i | . | .
Cc1nn(-c2cc(C(F)(F)F)ccc2Cl)c2nc(C(Cl)(Cl)Cl)[nH]c(=O)c12 | . | 0 | 8 | 100* | 0 | i | . | .
O=C(O)c1ccc(-c2sc(Nc3ccccc3)n[n+]2-c2ccc(F)cc2)cc1 | . | 1 | 2 | i | -5 | i | . | .
Cc1ccc(NC(=O)c2ccc(-n3cncn3)c([N+](=O)[O-])c2)cc1 | 3 | 3 | 0 | i | -2 | i | . | .
C=C1C(=O)[C@]23C[C@H]1CC[C@H]2[C@]1(C)[C@@H](OC(C)=O)CC[C@@](C)(C(=O)O)[C@H]1C[C@@H]3O | . | 14 | . | . | 8 | . | . | .
O=C1COc2ccc(C(=O)COC(=O)c3cnc(Cl)c(Cl)c3)cc2N1 | 28* | -9 | 0 | i | 0 | i | 27* | -3
Nc1nnc(-c2cc3c(ccc4ccccc43)oc2=O)s1 | 38* | . | . | . | . | . | 31* | 58*
O=C(CCl)c1ccc2c(c1)CCN2C(=O)C1CCCCC1 | 27* | -1 | 4 | i | 6 | i | 32* | -4
COc1ccc(C2C=C(c3ccccc3)Nc3nc(CCCO)nn32)cc1 (configuration not stated) | 26* | . | . | i | . | . | 26* | 38*
Cc1ccc(C(C#N)c2ccc3c(C(F)(F)F)cc(C(F)(F)F)nc3n2)cc1 (configuration not stated) | 0 | 4 | -5 | 100* | 0 | i | . | .
CCCc1nnc(SCC(=O)N2CCCCC2C)n1CC1CCCO1 (configuration not stated) | 9 | 9 | 0 | 25* | -1 | i | . | .
CCc1cc(C(=O)N2CCCC(C(=O)c3cccc4ccccc34)C2)n(C)n1 (configuration not stated) | -18 | -15 | -4 | 25* | -2 | i | . | .
O=C(Cc1ccccc1)NNC1CC(=O)N(c2ccccc2)C1=O (configuration not stated) | -4 | -10 | -5 | i | 2 | i | . | .
O=C(NCc1ccco1)c1ccccc1F | 26* | 1 | -5 | i | 2 | i | -3 | 4
CCC(CC)C(=O)Oc1c(Sc2ccccc2[N+](=O)[O-])c(C)nn1C(C)(C)C | 9 | -1 | 3 | i | 3 | -10* | . | .
COC(=O)c1ccc(-c2nc3cc(Cl)c(N)cc3s2)cc1 | 38* | 9 | 11 | i | 0 | i | 44* | 59*
COc1ccc(N/C=C2\CCOC2=O)cc1 | 26* | -10 | 0 | i | 2 | i | 12 | -1
COc1ccccc1N(CC(=O)NCC1CCCO1)C(=O)CCC(=O)Nc1nccs1 (configuration not stated) | 12 | -6 | -3 | i | -4 | i | . | .
SMILES | TLR4 MyD88 comp | NOD2-RIPK2 inh | TLR9-MyD88 block | TMEM16A inh | m5-HT2A agonist | TMEM16A act | TLR4-MyD88 conf | BLA inhibitor ct
O=C(CCCc1ccccc1)Nc1ccc2c(c1)OCCO2 | -2 | 1 | -3 | i | -6 | i | . | .
COc1ccc(/C=N/n2cnc3c([nH]c4ccccc43)c2=O)cc1CO | . | -6 | 9 | i | 5 | i | . | .
C=CCn1c(C)nc2ccccc2c1=O | -6 | -9 | 1 | i | 0 | i | . | .
CN1CCN(Cn2cc(/C=C/C(=O)c3ccccc3)c3ccccc32)CC1 | 28* | 33* | 23* | i | -3 | i | 16 | 34*
CC(=O)c1cccc(NC(=O)COC(=O)COc2ccc(Cl)cc2)c1 | -12 | -5 | -19 | i | -1 | i | . | .
Cc1ccc(-c2cc(C(=O)Nc3ccccc3C)c3ccccc3n2)o1 | 28* | -2 | 2 | i | -4 | i | 4 | 10
CCn1c(C(C#N)/C(=N\S(=O)(=O)c2cccs2)c2ccccc2)nc2ccccc21 (configuration not stated) | 6 | -4 | 1 | i | 5 | i | . | .
CCCC(=O)c1cc(F)c(N2CCN(C(=O)OCC)CC2)cc1C | -10 | -2 | 2 | i | 0 | i | . | .
O=c1c(Br)c(N2CCCC2)cnn1-c1ccccc1 | -3 | 9 | -2 | i | 8 | i | . | .
Cc1ccc(N=Cc2sc(O)c3ccccc23)cc1 | 39* | -5 | 19 | i | 9 | i | 18 | 52*
COc1cc2ccccc2cc1C(=O)OCC(=O)NC1CCS(=O)(=O)C1 (configuration not stated) | 16 | 10 | 1 | i | 2 | i | . | .
C#CCOCCOCCOCCNc1nc(N2CCN(C(=O)CCCCCCCCCCNC(=O)[C@H]([C@@H](C)CC)n3cc(CCCCCN)nn3)CC2)nc(N2CCN(C(=O)CCCCCCCCCCNC(=O)[C@@H]([C@H](C)O)n3cc(C)nn3)CC2)n1 | . | 37* | 3 | i | 5 | -12* | . | .
O=C(CSc1nc2scc(-c3ccco3)c2c(=O)n1-c1ccccc1)N1CCOCC1 | 30* | 2 | -6 | i | -1 | i | 2 | 9
COc1ccc(C(C(=O)Nc2c(C)cccc2C)n2c(=O)c(-c3ccccc3)nc3ccccc32)cc1 (configuration not stated) | . | -3 | . | . | -4 | . | . | .
Cc1sc2nc(CN3CCC(C)CC3)nc(Cl)c2c1C | 28* | . | . | i | . | . | 32* | 11
Cc1ccc(C)c(N2C(=N)S/C(=C\c3ccc(-c4ccccc4C(=O)O)o3)C2=O)c1 | 26* | 15 | 2 | i | -1 | i | 6 | 12
CCn1c(SC(C)C(=O)O)nnc1-c1cccnc1 (configuration not stated) | 6 | -7 | 2 | i | 0 | i | . | .
Cc1noc(C)c1S(=O)(=O)Nc1ccc2c(c1)C(=O)N([C@@H](C)CO)C[C@@H](C)[C@@H](CN(C)CC1CCCCC1)OCCCC[C@@H](C)O2 | . | -3 | -2 | . | -1 | . | . | .
COc1cccc(-c2nn(C)c3sc(C(=O)N4CCOCC4)cc23)c1 | -2 | 1 | 2 | i | 3 | i | . | .
Cc1ccn2c(-c3csc(NCc4ccccc4)n3)c(C)nc2c1 | 12 | -4 | -4 | 100* | 2 | i | . | .
